Source: PubChem (NMMLSC)
RGS16-Gao HTS: modulators of RGS16 binding to Galphao, primary screen, biochemical, human proteins, multiplexed bead flow cytometry. Regulator of G-protein signaling 16 (Homo sapiens) + Guanine nucleotide-binding protein …. bead-based flow cytometry RGS16-Galphao binding, fluorescence; actives lie on both sides. binding response (% of control), % at 10 µM. 0.38% of 220,000 active; call rule not given here;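 note: Galphao activated by GDP with aluminum fluoride before binding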
RGS4-Gao reg: modulators of RGS4 binding to Galphao, primary screen, biochemical, multiplexed bead flow cytometry. Guanine nucleotide-binding protein G(o) subunit alpha (Homo sapiens), P09471. actives lie on both sides. binding response (% of control), % at 10 µM. 0.33% of 220,000 active. AID 1415, 2008; in the data active = binding response below about 49% or above about 150%; inactive = in between;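 note: fluorescent Galphao activated with aluminum fluoride binding bead-coupled RGS4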
GSH fluor: compound fluorescence on glutathione beads, profiling panel, artefact control, biophysical, 488/530 nm, flow cytometry. fluorescence (KMESF) at 10 µM. GSH beads flow cytometry, compound fluorescence 488/530 nm; active compounds read high. 0.25% of 190,000 active. AID 1776, 2009; in the data active = fluorescence above about 89;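 note: glutathione beads carrying GST-tagged Bcl family fusion proteins plus one bare bead set; values are compound well signal with DMSO vehicle wells as background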
RGS8-Gao reg: RGS8-Galphao binding modulators, primary screen, biochemical, multiplexed bead flow cytometry; response (percent of control binding), % at 10 µM; AID 1423, 2008; actives lie on both sides; 0.34% of 220,000 active; in the data active = response below about 60% or above about 140%; inactive = in between;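 note: Galphao activated as the GDP aluminium fluoride complex binding bead-coupled RGS8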
RGS7-Gao reg: RGS7-Galphao binding modulators, primary screen, biochemical, multiplexed bead flow cytometry. Guanine nucleotide-binding protein G(o) subunit alpha (Homo sapiens), P09471. actives lie on both sides. binding response (% of control), % at 10 µM. 0.35% of 220,000 active. AID 1439, 2008; in the data active = binding response below about 49% or above about 150%; inconclusive = no clear call, values can overlap the other calls; inactive = in between;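 note: fluorescent Galphao held in activated GDP-AlF4 state binding bead-coupled RGS7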
Avidin bead fluor: green autofluorescence of compounds with avidin beads – biophysical, 488/530 nm, flow cytometry, artefact control, profiling panel. compound fluorescence 488/530 nm; active compounds read high. fluorescence (KMESF) at 10 µM. 0.38% of 220,000 active; in the data active = fluorescence above about 47
* marks the source's active call; other numbers are inactive results; ? = inconclusive; . = no result given; [ ] = another dose, or the depositor's remark. The list is not random: actives were taken first. Their share in the collection is about 1.2%.

SMILES | RGS16-Gao HTS | RGS4-Gao reg | GSH fluor | RGS8-Gao reg | RGS7-Gao reg | Avidin bead fluor
Cc1ccc(NC(=S)NCC(C)C)cc1 | 86 | 95 | 9 | 93 | 99 | 12
CCc1ccccc1NC(=O)Cn1cccc1C1=NC(c2ccccc2)CO1 (stereo unspecified) | 110 | 106 | 21 | 102 | 127 | 51*
COc1ccccc1NC(=O)Cn1c(=O)n(-c2ccccc2)c(=O)c2oc3ccccc3c21 | 59 | 95 | 19 | 89 | 100 | 3
CCOc1cccc(/C(O)=C2/C(=O)C(=O)N(Cc3cccnc3)C2c2ccco2)c1 (stereo unspecified) | 100 | 103 | 7 | 100 | 121 | 58*
CCOC(=O)N1CCC(NC(=O)c2ccc(CNS(=O)(=O)c3ccc(F)cc3)cc2)CC1 | 105 | 102 | 21 | 99 | 117 | 61*
CC(C)CCNC(=O)CN(C(=O)Cn1nnc(-c2ccccc2F)n1)c1cccc2c1CCCC2 | 0.7* | 20* | 23 | 12* | 12* | -1
CCOC(=O)c1ccc(NC(=O)C(=O)NCC2(c3ccc(OC)cc3)CCOCC2)cc1 | 99 | 97 | . | 99 | ? | 6
COc1ccc(Oc2ccccc2/C=C/C(=O)O)cc1 | 101 | 98 | 12 | 100 | 98 | 33
O=C(NC1(C(F)(F)F)NC(=O)N(Cc2ccccc2)C1=O)c1cccnc1 (stereo unspecified) | 103 | 106 | 31 | 101 | 103 | 6
Cc1cccc2cc(C#N)c(NCCCNS(=O)(=O)c3ccc(Cl)cc3)nc12 | 90 | 98 | . | 93 | ? | 8
CCOC(=O)/C(C#N)=C(\O)c1ccc(NC(=O)c2ccc([N+](=O)[O-])cc2)cc1 | 132 | 127 | . | 107 | ? | 59*
CC(=O)NC1CC(C)(C)N(OC(C)=O)C(C)(C)C1 | 114 | 111 | 36 | 105 | 133 | 53*
CCOC(=O)c1cccc(C(=O)Nc2nc3ccc(OC)cc3s2)n1 | 95 | 99 | 13 | 100 | 101 | 11
CN(C)CCCNC(=O)c1cc(S(=O)(=O)N2CCOCC2)ccc1F | 172 | 166*[activator] | 31 | 142*[activator] | 141 | 9
S=C(Nc1ccccn1)NC1CCCCC1 | 102 | 102 | . | 104 | ? | 7
CN(C)C(=S)Nc1ccc2c(c1)OCO2 | 95 | 97 | 10 | 94 | 95 | 9
CCN(CC)CCn1c(=N)n(CC(O)COc2ccccc2)c2ccccc21 (stereo unspecified) | 87 | 113 | . | 91 | ? | 51*
N#Cc1c(-c2ccc(Cl)cc2)ccn2nc(C3CCCCC3)nc12 | 101 | 105 | 262* | 103 | 105 | 7
CC(=O)Oc1c(C)cc(Cl)cc1C(=O)Nc1ccc([N+](=O)[O-])cc1Cl | 113 | 104 | 7 | 107 | 104 | 3
S=C1COC(c2ccccc2)N1c1ccccc1 (stereo unspecified) | 92 | 89 | 142* | 101 | 92 | 5
CCCn1cc(S(=O)(=O)CC(=O)Nc2ccc(OC)cc2OC)c2ccccc21 | 93 | 84 | 130* | 95 | 92 | 5
N#CC(C(=O)Nc1ccc(Cl)c(Cl)c1)=C1Nc2ccccc2N1 | 102 | 99 | 26 | 101 | 105 | 50*
O=C(CSCc1ccc(Cl)cc1)c1ccco1 | 108 | 108 | 260* | 104 | 106 | 7
CCc1ccc(N2CC(C(=O)Nc3ccc(C)c(S(=O)(=O)N4CCOCC4)c3)CC2=O)cc1 (stereo unspecified) | 168 | 181*[activator] | 34 | 145*[activator] | 152*[activator] | 5
Cc1ccc2nc(-c3ccc(SCC(=O)Nc4ccc5c(c4)OCCO5)nc3)[nH]c2c1 | 100 | 102 | 12 | 101 | 103 | 5
COc1ccc(S(=O)(=O)NCc2ccc(C)cc2)cc1 | 99 | 96 | 263* | 96 | 94 | 7
Cc1cc(NC(=O)c2ccc(S(=O)(=O)N(C)C)cc2)n(-c2ccccn2)n1 | 104 | 108 | 26 | 104 | 122 | 88*
